IEC-6 tox-1 = kills IEC-6 intestinal cells in KLF5 counter-screen; IEC-6 cytotoxicity, luminescence viability; inhibition, % at 5 µM; hit rate 0.78% among 290,000; AID 1825;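 further: 0% = plate median of test compound wells and 100% = cytotoxic reference compound wells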
aSyn UTR inh = MLPCN primary screen, SNCA 5' untranslated region | alpha-synuclein 5'UTR reporter, inhibitor activity | inhibition, % (tested at 7.5 µM) | hit rate 0.82% among 300,000 | AID 1813; in the data active means inhibition above about 60%; inconclusive means no clear call, values can overlap the other calls;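 further: H4 neuroglioblastoma cells stably carrying SNCA 5'UTR luciferase fusion; 0% = DMSO wells and 100% = positive control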
Ba/F3 V617F tox = lowers viability of Ba/F3 cells expressing EpoR and JAK2V617F; ATP luminescence; inhibition, % at 5.6 µM; hit rate 1.1% among 220,000; AID 1446;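 active means inhibition above the campaign mean plus 3 SD over all tested compounds, cut at about 24% in these data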;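 further: cytokine-independent growth of Ba/F3 cells driven by EpoR plus mutant JAK2; 0% = DMSO-treated cells and 100% = JAK inhibitor I control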
APP 5UTR inh = APP translation inhibition | SH-SY5Y APP 5'UTR-luciferase reporter, luminescence | inhibition, % at 2 µM | hit rate 0.82% among 190,000 | AID 1285;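 active means inhibition above a set limit, derived from the sample mean plus 3 SD, cut at about 45% in these data; inconclusive means one replicate passes the limit while the other fails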
KLF5 inhibitor = kruppel-like factor 5 inhibition | DLD-1 KLF5 promoter-luciferase reporter, luminescence | inhibition, % at 5 µM | hit rate 0.23% among 290,000 | AID 1700;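 active means inhibition above a per-plate limit of that plate's mean compound inhibition plus 3 SD, cut at about 60% in these data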;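 further: 0% = DMSO wells and 100% = LY294002 at 200 µM; higher means less KLF5 promoter-driven luciferase light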
BaF3 tox = parental Ba/F3 viability inhibition as JAK2V617F counter-screen. CellTiter-Glo ATP luminescence. inhibition, % at 5.6 µM. hit rate 1.1% among 220,000. AID 1486;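 active means inhibition above a per-campaign cutoff, the mean inhibition of all tested compounds plus 3 SD, cut at about 27% in these data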;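 further: 0% = DMSO wells and 100% = JAK Inhibitor I control wells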
KLF5 confirm = confirmation of KLF5 inhibitors; shares compounds with KLF5 inhibitor; DLD-1 KLF5 promoter firefly luciferase reporter, luminescence; inhibition, % at 4 µM; hit rate 79% among 610; AID 1834;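 active means inhibition above a set limit taken from the earlier primary screen, cut at about 63% in these data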;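 further: 0% = DMSO wells and 100% = LY294002 at 200 µM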
IEC-6 tox-2 = rat IEC-6 cytotoxicity, KLF5 inhibitor counter-screen. shares compounds with KLF5 inhibitor. IEC-6 rat intestinal cells, viability luminescence. inhibition, % at 4 µM. hit rate 56% among 610. AID 1905; in the data active means inhibition above about 23%;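 further: cells exposed to compounds for 48 hours before viability read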
IEC-6 cytotox cf = IEC-6 cytotoxicity, confirmation assay | shares compounds with IEC-6 tox-1 | inhibition, % at 5 µM | IEC-6 rat intestinal epithelial viability, luminescence | AID 1907 | hit rate 63% among 1,900;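 further: 0% = vehicle and 100% = reference cytotoxic drug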
* = called active by the depositor; ? = inconclusive; . = no result shown. In the library only some 2.2% were active in any assay of this set; here they are far more common. Unless noted, no stated cut-off is given here; in the data, active means inhibition above about 22%; inactive means the rest.

SMILES	IEC-6 tox-1	aSyn UTR inh	Ba/F3 V617F tox	APP 5UTR inh	KLF5 inhibitor	BaF3 tox	KLF5 confirm	IEC-6 tox-2	IEC-6 cytotox cf
CC(SCc1ccccc1)C(=O)Nc1ccccc1F (configuration not stated)	6	-19	.	.	-18	.	.	.	.
Cc1c(C(=O)OCCOC(C)C)[nH]c2c1C(=O)CC(c1ccco1)C2 (configuration not stated)	89*	36	81*	96*	77*	86*	85*	67*	60*
COc1cc(C(=O)N2CCN(c3cccc(C)c3C)CC2)cc(OC)c1OC	82*	?	70*	95*	72*	71*	75*	59*	58*
Cn1nc(-c2ccc(NCCO)c([N+](=O)[O-])c2)c2ccccc2c1=O	1	45	4	3	11	-4	.	.	.
CCC(=O)N(Cc1cc(=O)[nH]c2ccccc12)c1ccc(C)cc1C	3	16	.	.	14	.	.	.	.
Cc1cccc(C)c1OCCNC(=O)C(=O)NCc1ccco1	77*	-2	77*	85*	65*	81*	83*	61*	59*
COc1cc(/C=C2\SC(=Nc3ccccc3OC)NC2=O)ccc1O	7	-1	.	.	16	.	.	.	.
Cc1ccccc1NC(=O)/C=C/c1cccs1	-6	-119	5	-60	-79	12	.	.	.
Cn1nc(-c2ccc(Cl)cc2)nc2c(=O)n(C)c(=O)nc1-2	98*	110*	95*	-13	91*	85*	113*	63*	78*
Cc1cc(/C=N/Nc2nc(N)ncc2[N+](=O)[O-])c(C)n1-c1ccccc1F	5	73*	3	.	78*	0	94*	12	.
O=C(c1ccco1)N1CCN(C(=O)N2c3ccccc3Sc3ccccc32)CC1	91*	81*	85*	93*	80*	82*	85*	55*	60*
O=C(Nc1nc2ccccc2[nH]1)c1cccc(F)c1	18	-62	.	.	-71	.	.	.	.
CCn1c(C)nc2cc(-c3nc4n(n3)Cc3ccccc3-4)ccc21	33*	87*	48*	85*	112*	42*	110*	39*	43*
CC(C)(C)C(=O)Nc1ccc(S(=O)(=O)N2CCC(c3nc4ccccc4[nH]3)CC2)cc1	.	1	.	.	.	.	.	.	.
CCOc1ccc(C2=Nn3c(nnc3-c3ccccc3OC)SC2)cc1	96*	109*	96*	95*	82*	93*	94*	84*	83*
O=C(CSc1nnc(-c2ccccc2)o1)Nc1ccccc1F	29*	74*	26*	-108	72*	32*	-55	-6	-4
O=C(Nc1ccc2oc(=O)ccc2c1)c1ccc(-c2cccc(Cl)c2)o1	7	14	2	.	-8	1	.	.	.
COc1ccc(NC(=O)C(NC(=O)c2ccccc2)C(C)C)cc1 (configuration not stated)	-5	-22	-1	13	-18	7	.	.	.
COc1cccc(N2CCN(C(=O)c3ccc(CS(=O)c4ccccc4Cl)o3)CC2)c1 (configuration not stated)	90*	110*	.	.	74*	.	84*	62*	60*
CCS(=O)(=O)c1nc(S(=O)(=O)c2ccc(Cl)cc2)c(N2CCC(O)CC2)s1	-6	15	.	.	-21	.	.	.	.
Cc1cccc(N2CCN(C(=O)c3c(-c4ccccc4Cl)noc3C)CC2)c1C	73*	57	.	.	77*	.	76*	56*	55*
c1ccc(Cc2noc(CN3CCN(CCOc4ccccc4)CC3)n2)cc1	1	-4	-1	-8	-16	8	.	.	.
O=C(N/N=C/c1cc(Br)ccc1OC(=O)c1ccc(Br)cc1)c1ccncc1	97*	45	.	.	78*	.	90*	12	24*
CC(C)c1onc(C(=O)Nc2sc3c(c2C#N)CCC3)c1[N+](=O)[O-]	2	-42	-3	6	-21	0	.	.	.
O=c1cnnc(N/N=C/c2ccccn2)[nH]1	8	75*	41*	.	76*	51*	72*	50*	.
SMILES	IEC-6 tox-1	aSyn UTR inh	Ba/F3 V617F tox	APP 5UTR inh	KLF5 inhibitor	BaF3 tox	KLF5 confirm	IEC-6 tox-2	IEC-6 cytotox cf
CC(=O)NC(c1ccccc1)c1cc(Cl)c2cccnc2c1O (configuration not stated)	83*	42	.	.	89*	.	74*	87*	73*
O=C(Nc1ccc(N2CCN(Cc3ccccc3F)CC2)cc1)c1ccccc1[N+](=O)[O-]	-2	20	-3	6	-5	5	.	.	.
Cc1ccc(C(=O)N/N=C/c2cccc(OC(=O)/C=C/c3ccco3)c2)cn1	-4	-100	0	-3	-23	4	.	.	.
Cc1cc(-c2nnc3n2N=C(c2ccc(-c4ccccc4)cc2)CS3)n[nH]1	-3	-18	1	-26	-15	5	.	.	.
Cc1ccc2nc(-c3ccc(O)c(O)c3)cn2c1	19	22	.	.	-63	.	.	.	.
COc1ccc(N(CC(=O)N2CCN(c3ccc(F)cc3)CC2)S(=O)(=O)c2c(C)noc2C)cc1	2	-7	.	.	-12	.	.	.	.
COc1cc([C@@H]2c3cc4c(cc3[C@H](O)[C@H]3COC(=O)[C@H]23)OCO4)cc(OC)c1OC	.	95*	97*	94*	84*	93*	92*	.	.
Cc1noc(C)c1S(=O)(=O)N1CCC(C(=O)NCCCN2CC(C)CC(C)C2)CC1 (configuration not stated)	1	20	2	6	-14	5	.	.	.
O=C(NCc1ccccc1Cl)C1CCCN1S(=O)(=O)c1ccccc1F (configuration not stated)	4	2	.	.	-20	.	.	.	.
COc1ccc(/C=N/NC(=O)c2cccc(NC(=O)c3ccccc3Cl)c2)cc1	72*	-99	.	.	45	.	.	.	50*
Cc1cccc(COc2ccc(/C=N/NC(=O)c3nnn(-c4nonc4N)c3COc3ccc(F)cc3)cc2)c1	-3	-159	-2	.	-43	1	.	.	.
Brc1ccc(C2=Nn3c(nnc3-c3n[nH]c4c3CCC4)SC2)cc1	77*	86*	75*	94*	67*	81*	67*	63*	59*
CCCC(=O)NC(c1ccc(C(C)C)cc1)c1ccc2cccnc2c1O (configuration not stated)	24*	83*	.	.	69*	.	84*	71*	73*
Cn1nccc1C(=O)NC1CCCc2c1cnn2-c1ccc(C(C)(C)C)cc1 (configuration not stated)	23*	-1	.	.	-6	.	.	.	21
Cc1ccc(Nc2nc(-c3c(C)nc4ccccn34)cs2)cc1	94*	44	94*	96*	87*	92*	87*	79*	79*
CCC(=O)NC(c1ccc(OC)c(OC)c1)c1cc(Cl)c2cccnc2c1O (configuration not stated)	11	111*	81*	62*	68*	39*	87*	30*	.
CCOC(=O)COc1cccc2c(=O)n(CC(=O)NCc3ccccc3)ccc12	23*	?	73*	.	81*	68*	80*	30*	46*
